Reference: PubChem BioAssay (EPA / NIEHS)
Inconclusive results are not listed. Calls of active or inactive are those of the source. Rule for the calls: active = hit-call score of the fitted dose curve at least 0.9, where 1 is the maximum; inconclusive = response in the unintended direction; inactive = score below 0.9.

Assays:
[1] = Tanguay_ZF_120hpf_EYE_legacy: (Legacy) Oregon State University Tanguay Lab 120 Hour Post-fertilization zebrafish Assay for Eye Malformation (AID 2283636);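 note: binary presence or absence of eye malformation scored by brightfield in 120 hpf larvae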
How it was run: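 Dechorionated Tropical 5D zebrafish embryos, one per well from 6 hpf, static exposure to 120 hpf at 28C, 0.64% DMSO. Eye malformation scored present/absent by brightfield; dead embryos not scored.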

[2] = Tanguay_ZF_120hpf_SNOU_legacy: (Legacy) Oregon State University Tanguay Lab 120 Hour Post-fertilization zebrafish Assay for Snout Malformation (AID 2283637)
How it was run: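 Dechorionated tropical 5D wild-type zebrafish embryos exposed statically from 6 to 120 hpf at 28C, one per well, in 0.64% DMSO. Snout malformation scored as present/absent by brightfield at 120 hpf; dead embryos not scored.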

[3] = Tanguay_ZF_120hpf_JAW_legacy: (Legacy) Oregon State University Tanguay Lab 120 Hour Post-fertilization zebrafish Assay for Jaw Malformation (AID 2283638)
How it was run: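 Wild-type 5D embryos, chorion removed at 4 hpf, dosed singly from 6 hpf; 28C static, sealed, foil-covered, to 120 hpf. Endpoint: jaw defect yes/no (brightfield); mortality excludes scoring.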

[4] = Tanguay_ZF_120hpf_OTIC_legacy: (Legacy) Oregon State University Tanguay Lab 120 Hour Post-fertilization zebrafish Assay for Otic Vesicle Malformation (AID 2283639)
How it was run: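 Tropical 5D wild-type zebrafish embryos were exposed statically in sealed, foil-covered plates at 28C until 120 hpf, with 0.64% (vol/vol) DMSO final. Otic vesicle malformation was scored present/absent by brightfield microscopy, with DMSO as baseline.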

[5] = Tanguay_ZF_120hpf_PE_legacy: (Legacy) Oregon State University Tanguay Lab 120 Hour Post-fertilization zebrafish Assay for Pericardial Edema (AID 2283640)
How it was run: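 Zebrafish larvae are exposed from early development to 120 hpf at 28C, with 0.64% DMSO final. Each surviving larva receives a yes/no pericardial edema call by brightfield imaging, analysed relative to the DMSO baseline.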

[6] = Tanguay_ZF_120hpf_BRAI_legacy: (Legacy) Oregon State University Tanguay Lab 120 Hour Post-fertilization zebrafish Assay for Brain Malformation (AID 2283641)
How it was run: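 Static exposure of staged wild-type embryos until 120 hpf, kept at 28C with light excluded and final DMSO of 0.64% (vol/vol). Presence or absence of brain malformation was noted under brightfield; mortality precluded scoring.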

[7] = Tanguay_ZF_120hpf_SOMI_legacy: (Legacy) Oregon State University Tanguay Lab 120 Hour Post-fertilization zebrafish Assay for Somite Malformation (AID 2283647)
How it was run: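 Somitogenesis defects are recorded as binary calls in whole larvae at 120 hpf after continuous static chemical exposure starting at 6 hpf in dechorionated 5D embryos. DMSO serves as negative control and baseline.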

[8] = Tanguay_ZF_120hpf_PFIN_legacy: (Legacy) Oregon State University Tanguay Lab 120 Hour Post-fertilization zebrafish Assay for Pectoral Fin Malformation (AID 2283648);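 note: each larva judged yes or no for fin defect by brightfield with dead larvae skipped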
How it was run: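 Dechorionated Tropical 5D wild-type zebrafish embryos, one per well, statically exposed from 6 to 120 hpf at 28C with 0.64% DMSO final. Pectoral fin malformation scored present/absent by brightfield at 120 hpf; not scored in dead embryos.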

[9] = Tanguay_ZF_120hpf_CFIN_legacy: (Legacy) Oregon State University Tanguay Lab 120 Hour Post-fertilization zebrafish Assay for Caudal Fin Malformation (AID 2283649)
How it was run: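 Single dechorionated 5D wild-type embryos are dosed at 6 hpf (final DMSO 0.64%) and held statically at 28C. Caudal fin malformation is recorded as present or absent at 120 hpf under brightfield, excluding dead embryos.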

[10] = Tanguay_ZF_120hpf_PIG_legacy: (Legacy) Oregon State University Tanguay Lab 120 Hour Post-fertilization zebrafish Assay for Pigmentation Malformation (AID 2283650)
How it was run: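 Dechorionated Tropical 5D wild-type embryos, one per well from 6 hpf, statically exposed at 28C in the dark until 120 hpf, 0.64% DMSO final. Pigmentation scored present/absent by brightfield microscopy; dead embryos not scored; fitted versus DMSO.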

[11] = Tanguay_ZF_120hpf_SWIM_legacy: (Legacy) Oregon State University Tanguay Lab 120 Hour Post-fertilization zebrafish Assay for Swim Bladder Malformation (AID 2283654);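 note: swim bladder malformation in each larva scored yes or no under brightfield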
How it was run: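 Dechorionated wild-type Tropical 5D zebrafish embryos, one per well from 6 hpf, were statically exposed at 28C until 120 hpf in 0.64% DMSO. Swim bladder malformation scored as present/absent by brightfield microscopy; not scored in dead larvae.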

[12] = Tanguay_ZF_120hpf_NC_legacy: (Legacy) Oregon State University Tanguay Lab 120 Hour Post-fertilization zebrafish Assay for Notochord and Tail Malformation (AID 2283656)
How it was run: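 Dechorionated 5D zebrafish, 1/well from 6 hpf; static exposure to 120 hpf, 28C, sealed, dark; final DMSO 0.64% v/v. NC scored binary (present/absent); dead embryos not scored. Fit vs DMSO baseline, gain direction.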

[13] = test system: Thyroperoxidase (TPO), gene 54314; experiment: CCTE_Simmons_AUR_rTPO: CCTE's Amplex UltraRed Assay for Thyroperoxidase (TPO) Inhibition, Simmons Lab (AID 2283662);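 note: potency for loss of signal meaning inhibition of peroxidase activity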
How it was run: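 Rat thyroid microsomes (5 ug protein) were incubated with test compound (8 concentrations, 5 nM–87.5 uM final, 0.5% DMSO), 25 uM Amplex UltraRed and 300 uM H2O2 in 200 mM phosphate buffer for 30 min at 37C in the dark; fluorescence read at 544/590 nm.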

[14] = CCTE_Simmons_CellTiterGLO_HEK293T: Viability Assessment in CCTE's Assays for Thyroperoxidase (TPO) Inhibition, Simmons Lab (AID 2283665);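 for AC50: cells exposed to compound for 24 h before readout; actives reduce ATP signal below DMSO vehicle meaning cytotoxicity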
How it was run: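 HEK293T cells in DMEM with 1% FBS were dosed with 8 concentrations (5 nM–87.5 uM final, 0.5% DMSO) for 24 hr at 37C; ATP content was read by CellTiter-Glo luminescence, loss-of-signal versus DMSO, three biological replicates.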

[15] = Tanguay_ZF_120hpf_CIRC_legacy: (Legacy) Oregon State University Tanguay Lab 120 Hour Post-fertilization zebrafish Assay for Circulatory Malformation (AID 2283651)
How it was run: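 Tropical 5D wild-type embryos, dechorionated with pronase at 4 hpf, were placed singly in wells at 6 hpf and exposed statically at 28C to 120 hpf (0.64% DMSO final). Circulatory malformation was scored present/absent by brightfield microscopy.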

[16] = Tanguay_ZF_120hpf_TRUN_legacy: (Legacy) Oregon State University Tanguay Lab 120 Hour Post-fertilization zebrafish Assay for Truncated Body (AID 2283655)
How it was run: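 Single dechorionated zebrafish embryos received test chemical from 6 hpf in 0.64% DMSO, kept at 28C. At 120 hpf, brightfield inspection noted any truncated body.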

SMILES: CCOc1cccc(-n2cc(C(=O)N3CCN(c4cc(C(=O)O)c5ccccc5c4)CC3)nc2-c2ccc(C)cc2)c1
- outcome [1]: inactive
- outcome [2]: inactive
- outcome [3]: inactive
- outcome [4]: inactive
- outcome [5]: inactive
- outcome [6]: inactive
- outcome [7]: inactive
- outcome [8]: inactive
- outcome [9]: inactive
- outcome [10]: inactive
- outcome [11]: inactive
- outcome [12]: inactive
- AC50 [13]: 43.8 µM (active)
- AC50 [14]: 22.6 µM (active)

SMILES: CCCCCCCCCCCCc1ccccc1
- outcome [1]: inactive
- outcome [2]: inactive
- outcome [3]: inactive
- outcome [4]: inactive
- outcome [5]: inactive
- outcome [6]: inactive
- outcome [7]: inactive
- outcome [8]: inactive
- outcome [9]: inactive
- outcome [15]: inactive
- outcome [11]: inactive
- outcome [12]: inactive

SMILES: O=C(NS(=O)(=O)/C=C/c1ccccc1)c1ccc(F)cc1Cl
- outcome [1]: inactive
- outcome [2]: inactive
- outcome [3]: inactive
- outcome [4]: inactive
- outcome [5]: inactive
- outcome [6]: inactive
- outcome [9]: inactive
- outcome [10]: inactive
- outcome [16]: inactive
- outcome [12]: inactive

SMILES: COc1cccc(-c2ccc(/C=C\CN3CCCCCC3)cc2Cl)c1
- outcome [1]: inactive
- outcome [2]: inactive
- outcome [3]: inactive
- outcome [4]: inactive
- outcome [5]: inactive
- outcome [6]: inactive
- outcome [7]: inactive
- outcome [8]: inactive
- outcome [10]: inactive
- outcome [11]: inactive
- outcome [12]: inactive

SMILES: O=C(O)c1cccc(N(Cc2cccnc2)c2ccc(OC(F)F)c(OC(F)F)c2)c1
- outcome [1]: inactive
- outcome [2]: inactive
- outcome [3]: inactive
- outcome [4]: inactive
- outcome [5]: inactive
- outcome [6]: inactive
- outcome [7]: inactive
- outcome [8]: inactive
- outcome [9]: inactive
- outcome [15]: inactive
- outcome [11]: inactive
- outcome [16]: inactive
- outcome [12]: inactive
- AC50 [13]: 31.2 µM (active)
- outcome [14]: inactive

SMILES: O=c1[nH]c2ccc(S(=O)CCN3CCC(Cc4ccc(F)cc4)CC3)cc2o1 (stereo not drawn)
- outcome [1]: inactive
- outcome [2]: inactive
- outcome [3]: inactive
- outcome [4]: inactive
- outcome [5]: inactive
- outcome [6]: inactive
- outcome [7]: inactive
- outcome [8]: inactive
- outcome [9]: inactive
- outcome [10]: inactive
- outcome [15]: inactive
- outcome [16]: inactive

SMILES: CC(=O)OCCC(C)C
- outcome [1]: inactive
- outcome [2]: inactive
- outcome [3]: inactive
- outcome [4]: inactive
- outcome [5]: inactive
- outcome [6]: inactive
- outcome [9]: inactive
- outcome [11]: inactive
- outcome [12]: inactive

SMILES: CC(=O)c1ccc2c(c1)[C@H](NC(=O)c1ccc(F)cc1)[C@@H](O)C(C)(C)O2
- outcome [2]: inactive
- outcome [3]: inactive
- outcome [4]: inactive
- outcome [5]: inactive
- outcome [6]: inactive
- outcome [7]: inactive
- outcome [8]: inactive
- outcome [9]: inactive
- outcome [10]: inactive
- outcome [15]: inactive
- outcome [11]: inactive

SMILES: CCCCCCCCO
- outcome [1]: inactive
- outcome [2]: inactive
- outcome [3]: inactive
- outcome [5]: inactive
- outcome [6]: inactive
- outcome [7]: inactive
- outcome [8]: inactive
- outcome [9]: inactive
- outcome [10]: inactive
- outcome [11]: inactive
- outcome [16]: inactive

SMILES: CN(C)c1ccc(Cc2ccc(N(C)C)cc2)cc1
- outcome [1]: inactive
- outcome [2]: inactive
- outcome [3]: inactive
- outcome [5]: inactive
- outcome [6]: inactive
- outcome [7]: inactive
- outcome [8]: inactive
- outcome [9]: inactive
- outcome [10]: inactive
- outcome [15]: inactive
- outcome [11]: inactive
- AC50 [13]: 12 µM (active)
- AC50 [14]: 22.3 µM (active)
